# G9a inh: inhibitors of human histone lysine methyltransferase G9a | Q96KQ7 | G9a H3K9 monomethylation, AlphaScreen, 2 h | Potency, µM (series often up to 102 µM), for the others: at the highest dose activity, negative = inhibition, hits mostly inhibitors | 8.8% of 350,000 active; further: on the % scale 0 is the no-effect control and ±100 the full control effect; nearly all actives have a fitted effect of over 75% in size
# Target sequence (Q96KQ7 913-1193 limits assumed): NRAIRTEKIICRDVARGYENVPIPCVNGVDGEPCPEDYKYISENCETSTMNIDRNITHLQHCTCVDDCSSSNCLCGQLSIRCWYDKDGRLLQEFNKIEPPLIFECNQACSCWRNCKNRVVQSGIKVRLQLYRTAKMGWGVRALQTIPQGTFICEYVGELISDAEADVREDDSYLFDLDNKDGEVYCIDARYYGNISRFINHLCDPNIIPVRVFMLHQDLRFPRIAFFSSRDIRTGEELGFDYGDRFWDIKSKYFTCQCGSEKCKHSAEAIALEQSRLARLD
#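 G9a (20 nM) was preincubated 15 min with compound, then reacted 2 h at room temperature with 500 nM biotin-H3K9 peptide and 20 µM SAM. Monomethyl-H3K9 detected by AlphaScreen using anti-H3K9me1 antibody.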
# JMJD2A Tudor: blocks the human JMJD2A Tudor domain; O75164; AlphaScreen JMJD2A-Tudor / H3K4me3 peptide binding; Potency, µM (series often up to 114 µM), for the others: at the highest dose activity change, negative = inhibition, hits mostly inhibitors; 4.4% of 390,000 active; AID 504339; further: on the % scale 0 is the no-effect control and ±100 the full control effect; nearly all actives have a fitted effect of over 50% in size
# HP1b binding inh: HP1-beta chromodomain-methylated histone interaction inhibition; P83916; AlphaScreen HP1-beta / biotin-H3K9me3 peptide binding; Potency, µM (doses to about 114 µM), for the others: top-dose activity change, negative = inhibition, actives largely listed as inhibitors; 0.56% of 390,000 active; AID 540317; further: nearly all actives have a fitted effect of over 70% in size
# Target sequence (P83916 whole entry, looked up): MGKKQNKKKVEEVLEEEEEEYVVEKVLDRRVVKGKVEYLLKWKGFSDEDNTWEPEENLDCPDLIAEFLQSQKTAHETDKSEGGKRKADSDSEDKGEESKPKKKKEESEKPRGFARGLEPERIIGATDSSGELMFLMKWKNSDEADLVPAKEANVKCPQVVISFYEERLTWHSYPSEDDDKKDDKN
#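 AlphaScreen: HP1-beta (50 nM) preformed 30 min with biotin-H3(1-18)K9me3 peptide (50 nM) in PBS pH 7.4, 0.01% Tween-20. Compound added for 30 min at RT, then streptavidin donor/nickel chelate acceptor beads (10 ug/mL) for 30 min.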
# ALOX12 inh: blocks human arachidonate 12S-lipoxygenase. P18054. purified 12hLO, xylenol orange hydroperoxide absorbance. Potency, µM (series often up to 108 µM), for the others: top-dose activity change, negative = inhibition, actives largely listed as inhibitors. 1.1% of 580,000 active; further: on the % scale 0 is the no-effect control and ±100 the full control effect
#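 Purified human 12hLO at 150 nM in 25 mM Hepes, 0.01% Triton X-100, pH 7.0, preincubated 15 min at room temperature with compound. Reaction started with 40 uM arachidonic acid, 30 min at room temperature. Hydroperoxide measured by Fe-xylenol orange, 573/405 nm absorbance ratio.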
# PLK1 PBD block: blocks phosphopeptide binding to human PLK1 polo-box domain; P53350; Plk1 PBD binding of FITC phosphopeptide, fluorescence polarization; Potency, µM, for inactives: max response, negative = inhibition, hits mostly inhibitors; 2.8% of 360,000 active; AID 720504; further: series mostly up to about 57 µM; on the % scale 0 is the no-effect control and ±100 the full control effect; nearly all actives have a fitted effect of over 65% in size
# BAZ2B inh: BAZ2B (human) inhibition; 4.4% of 360,000 active; Potency, µM (top dose mostly 114 µM), without a hit: top-dose activity change, negative = inhibition, most hits filed as inhibitors; AlphaScreen BAZ2B-H3K14Ac peptide displacement; further: on the % scale 0 is the no-effect control and ±100 the full control effect; nearly all actives have a fitted effect of over 60% in size
#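 Compounds, titrated to a top concentration of 110 uM, were incubated 30 min at room temperature with preformed BAZ2B/acetyl-K14 H3 peptide complex (50 nM each). Proximity signal was measured by AlphaScreen after 20 min with beads.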
# * marks the source's active call; other numbers are inactive results; ? = inconclusive; nt = no result shown; ! = repeats disagree; [ ] = dose if it differs, or a comment. Only some compounds are listed: those with a hit (about 9% of all), similar ones and a draw of the others. The call rests on the fitted dose curve; in most records, active means well fitted curve in the direction sought with a large enough effect; inconclusive means small, poorly fitted or top-dose-only effect, or another doubt; inactive means no such curve, though single readings can be large; an effect the other way counts as inactive or inconclusive. Potency means the concentration at half of the fitted maximal effect.
SMILES,G9a inh,JMJD2A Tudor,HP1b binding inh,ALOX12 inh,PLK1 PBD block,BAZ2B inh
O=C(NC1CCCCCC1)c1ccc[nH]c1=S,2.5µM*,5µM*,?,-25%,-7%,-4%
O=C(COc1ccc(Cl)cc1)N1CCN(Cc2ccccc2)CC1,5%[59 µM],-5%,21%,-4%,0%,-5%
O=c1cc(Nc2cccc(Br)c2)[nH]c(=O)[nH]1,2%,-8%[11.4 µM],37%,1%,-8%,-7%
CC(=O)c1c(O)n(-c2cccc(Cl)c2)c(=O)[nH]c1=O (tested in a mixture with another compound),50µM*,-18%,16%,?,-2%,-29%
Cc1cc(C(=O)CS(=O)(=O)c2ccc(F)cc2)cc(C)c1OC(=O)N(C)C,-21%,-5%[57.1 µM],26%,0%,-1%,-20%
COc1cccc(-c2nn3c(=O)cc(CN4CCN(C(=O)COc5ccccc5C)CC4)nc3s2)c1,-4%[59 µM],-1%,24%[57 µM],-23%,nt,4%
Cc1ccc(/C=C2\C(=O)NC(=O)N(CC3CCCO3)C2=O)s1 (stereo unspecified),?,-23%,27%,?,4.7µM*,?
CCn1cc(C=C2C(=O)NC(=O)NC2=O)c2ccccc21,-7%,-22%,16%[57 µM],-2%,7%,1%
CCOC(=O)[C@]1(C#N)[C@@H]2C=CC(C(N)=O)=CN2[C@@H](C(N)=O)[C@@H]1c1ccc(F)cc1,nt,-10%,57%,?,-8%,-15%
CN(N)N=Nc1nc2c([nH]1)c(=O)n(C)c(=O)n2C,2.2µM*,79µM*,17%,?,-28%,-18%
Cc1ccc(C2CC3CCC(C2)N3Cc2ccccc2F)cc1 (stereo unspecified),nt,2%,35%,14%,8%,12%
O=C1NCc2ccccc2CC12CCCN2Cc1cccc(Br)n1 (stereo unspecified),nt,nt,nt,8%[6.33 µM],nt,nt
COc1ccccc1OCC(=O)N1CCN(Cc2ccc3c(c2)OCO3)CC1,nt,-22%,12%,-17%,0%,-11%
Cc1nc2cc(F)ccc2n1C1CCN(Cc2nnnn2CCc2ccccc2)CC1,-16%[59 µM],-35%[57.1 µM],-6%,?,-7%,56µM*
Fc1ccc(C2=CCN(C(c3ccc(Cl)cc3)c3nnnn3Cc3ccccc3)CC2)cc1 (stereo unspecified),16%[59 µM],-13%,31%,-2%,-5%,-7%
Cc1c(C(=O)NCCC2=CCCCC2)oc2ccc(S(=O)(=O)N3CCC4(CC3)OCCO4)cc12,50µM*,-20%,22%,0%,-4%,3%
O=C(Nc1cccc(F)c1)N1CCC2(CC1)CCN(C(=O)Oc1ccccc1)CC2,-3%[12.7 µM],nt,nt,-4%[57.4 µM],nt,nt
Cc1ccnc(N2CC3CCC(C2)N3CC(F)(F)F)c1[N+](=O)[O-],nt,nt,nt,-1%[6.33 µM],nt,nt
CCOP(=S)(OCC)Oc1cc(C)oc(=O)c1Cl,8.9µM*,20µM*,-9%,?,4.7µM*,56µM*
O=C1/C(=C\c2cc3c(cc2Br)OCO3)N2CCC1CC2,45µM*,-12%,12%,nt,-1%,-9%
FC(F)(F)c1ccc(CNCCc2ccc3c(c2)OCO3)cc1,22µM*,56µM*,-19%,1.8µM*,-6%,79µM*
NC(Cc1nc2ccccc2[nH]1)c1ccc(Cl)cc1 (stereo unspecified),40µM*,-25%,11%,?,-3%,-25%
O=[N+]([O-])c1ccc2nc(N3CCNCC3)ccc2c1,?,-26%,7%,0%,-11%,nt
COc1ccc(C(=O)C2CCCN(C3CSCCSC3)C2)cc1OC (stereo unspecified),-24%,-16%,25%,39%,-6%,-19%
Cc1cccnc1-n1c(-c2ccco2)nc2ccccc2c1=O,50µM*,13%,22%,0%,1%,-6%
SMILES,G9a inh,JMJD2A Tudor,HP1b binding inh,ALOX12 inh,PLK1 PBD block,BAZ2B inh
COc1ccccc1OC(C)C(=O)N1CCC(Cc2ccccc2)CC1 (stereo unspecified),50µM*,-16%,-18%,?,-18%,-26%
O=C(Nc1ccccc1C(=O)N/N=C/c1ccco1)c1ccccc1Cl,49%,-6%,49%,0%,3%,-6%[57.1 µM]
CN1C(=O)/C(=C/c2cccn2-c2ccc3ccccc3c2)C(=O)NC1=S,?,?,-27%,?,0.53µM*,45µM*
CN(C)C(=O)Oc1ccc(Cl)c2cccnc12,-5%[59 µM],8%,39%,-4%,1%,-12%
CCOC(=O)[C@]12Cc3ccccc3[C@H]1N(C(C)C)C(=O)c1cc(OC)ccc12,nt,nt,nt,?,7.5µM*,nt
COc1ccc(C(=O)N2CCC3(CC2)OCCO3)cc1,nt,-1%,26%,11%,-4%,12%
COc1ccc(/C=C2/C(=O)NC(=S)N(C3CC3)C2=O)cc1CN1C(=O)c2ccccc2C1=O,3.5µM*,25µM*,?,?,2.7µM*,50µM*
CCOC(=O)c1ccc(N=C(C)c2c(O)[nH]c(=O)[nH]c2=O)cc1,nt,-10%,12%,?,-6%,-11%
Cc1ccc(N2C(=O)/C(=C/N3CCN(C(=O)c4ccco4)CC3)C(=O)NC2=S)cc1C,54%[12.7 µM],-14%,5%,40µM*,24µM*,-31%
CCCC1(CCC)C(=O)NC(=NCc2ccccc2)NC1=O,45µM*,-10%,1%,?,?,3%
Cc1cccc(N2C(=O)/C(=C/N3CCN(C(=O)c4ccco4)CC3)C(=O)NC2=S)c1,?,-18%,17%,?,?,-3%
CCN(CCCNS(=O)(=O)c1ccc2c(c1)oc(=O)n2C)c1cccc(C)c1,14µM*,16µM*,?,14%[57.4 µM],24µM*,-32%
C1=C(c2ccccc2)CCNC1,nt,-12%,9%,-3%,5%,3%
CC(C(=O)Nc1ccc(Br)cc1C(=O)c1ccccc1)N1CCOCC1 (stereo unspecified),?,-8%,30%,0%,-5%,-17%
COc1ccc(N2CCN(Cc3nc4ccccc4[nH]3)CC2)cc1,32µM*,-34%,16%,-14%,-1%,-26%
COc1cc(OC)c(OC)cc1CN1CCN(C(=O)COc2ccc3ccccc3c2)CC1,10µM*,3.2µM*,50µM*,?,-10%,45µM*
CCOC(=O)C1C(OC(=O)c2ccccc2)CC2CCC1N2C (stereo unspecified),nt,-17%,19%,0%,-16%,nt
COc1ccc(CN2CCNCC2)cc1,?,-7%,32%,4%,-12%,-5%

# Assay outcomes as filed in PubChem.
